# Assay results from PubChem BioAssay (NCATS).
# Records with an inconclusive call do not appear. A call without a number means that no potency is given here. Calls of active or inactive are those of the source. Unless noted, calls follow the shape of the dose curve; as a rule, active = well fitted curve in the direction sought with a large enough effect; inconclusive = small, poorly fitted or top-dose-only effect, or another doubt; inactive = no such curve, though single readings can be large; an effect the other way counts as inactive or inconclusive.
# How the values were obtained:
# [1] = biological target: T1, Tyrosine-protein phosphatase non-receptor type substrate 1 (Homo sapiens) + Leukocyte surface antigen CD47 (Homo sapiens) (UniProt P78324+Q08722); assay: CD47-SIRPalpha protein protein interaction - HTRF assay qHTS validation (AID 1347058; active = well fitted curve in the direction sought with a large enough effect in the signal ratio, not every such curve was filed as active; the % refers to the signal ratio; also: series mostly up to about 38 µM)
# Outline: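 TR-FRET read (Ch1/Ch2 ratio) of soluble extracellular CD47 and Avi-biotinylated SIRPalpha domains in PBS pH 7.4 with 0.05% IGEPAL; 7-point compound titration. Sequential 30 min room-temperature steps; non-biotinylated SIRPalpha as control inhibitor.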
# [2] = biological target: T1, Tyrosine-protein phosphatase non-receptor type substrate 1 (Homo sapiens) + Leukocyte surface antigen CD47 (Homo sapiens); assay: CD47-SIRPalpha protein protein interaction - Alpha assay qHTS validation (AID 1347059);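 also: bead proximity luminescence from CD47 binding SIRPalpha after compound preincubation with SIRPalpha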
# Outline: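 Soluble extracellular domains: Avi-tag biotinylated SIRPalpha (25 nM) preincubated 30 min RT with compound, then 6His-CD47 (12.5 nM) 30 min; Ni-NTA acceptor and streptavidin donor beads (10 ug/mL) 30 min, AlphaScreen read. PBS pH 7.4, 0.05% IGEPAL.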
# [3] = biological target: Parathyroid hormone/parathyroid hormone-related peptide receptor (Homo sapiens) (UniProt Q03431); assay: qHTS for PTHR1 Agonists: Optimization Screen against the NCGC LOPAC library (AID 1347079);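 also: GloSensor cAMP luminescence in HEK-293 GP2 cells expressing human PTHR1 with IBMX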
# Outline: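 Compounds were tested across a qHTS titration. PTHR1-expressing GP2 cells report cAMP rises via GloSensor luminescence after 1 hr compound exposure at 37C with IBMX present.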
# [4] = qHTS of pediatric cancer cell lines to identify multiple opportunities for drug repurposing: Primary screen for NB1643 cells (AID 1347099); also: nearly all actives have a fitted effect of over 50% in size
# Outline: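 Readout: CellTiter-Glo luminescence, 48 h treatment. Controls DMSO (neutral) and bortezomib 2.3 µM final (positive). Potency and efficacy taken from primary-screen concentration-response curves.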
# [5] = qHTS of pediatric cancer cell lines to identify multiple opportunities for drug repurposing: Primary screen for OHS-50 cells (AID 1347103); also: nearly all actives have a fitted effect of over 40% in size
# Outline: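 Cells (500-1,000/well) rested 5 h, then received compounds for 48 h; metabolically active cells were measured by CellTiter-Glo luminescence. Final concentrations spanned up to 46 µM (MIPE, 11-point) or 0.59 nM-46 µM (NPC, 8-point) in primary screens, 11-point in follow-ups.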
# Chain of Parathyroid hormone/parathyroid hormone-related peptide receptor (Homo sapiens) (Q03431 whole entry, looked up): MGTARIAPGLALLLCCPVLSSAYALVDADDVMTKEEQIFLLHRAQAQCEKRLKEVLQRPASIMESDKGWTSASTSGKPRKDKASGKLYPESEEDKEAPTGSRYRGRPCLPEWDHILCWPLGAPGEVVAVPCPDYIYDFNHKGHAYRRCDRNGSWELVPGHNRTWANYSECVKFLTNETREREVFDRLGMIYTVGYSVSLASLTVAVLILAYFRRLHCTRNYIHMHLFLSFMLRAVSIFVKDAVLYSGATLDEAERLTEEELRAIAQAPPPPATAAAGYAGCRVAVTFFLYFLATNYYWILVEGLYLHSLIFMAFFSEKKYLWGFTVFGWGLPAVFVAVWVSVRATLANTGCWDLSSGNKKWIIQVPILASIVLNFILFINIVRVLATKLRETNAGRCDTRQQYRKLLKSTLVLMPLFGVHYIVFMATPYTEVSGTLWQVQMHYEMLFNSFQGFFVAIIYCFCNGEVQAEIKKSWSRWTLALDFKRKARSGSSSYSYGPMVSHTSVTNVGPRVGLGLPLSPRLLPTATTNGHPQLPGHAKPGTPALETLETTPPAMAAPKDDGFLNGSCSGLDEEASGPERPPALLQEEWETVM
# T1 sequence (P78324 whole entry, looked up, the tested form may be a part): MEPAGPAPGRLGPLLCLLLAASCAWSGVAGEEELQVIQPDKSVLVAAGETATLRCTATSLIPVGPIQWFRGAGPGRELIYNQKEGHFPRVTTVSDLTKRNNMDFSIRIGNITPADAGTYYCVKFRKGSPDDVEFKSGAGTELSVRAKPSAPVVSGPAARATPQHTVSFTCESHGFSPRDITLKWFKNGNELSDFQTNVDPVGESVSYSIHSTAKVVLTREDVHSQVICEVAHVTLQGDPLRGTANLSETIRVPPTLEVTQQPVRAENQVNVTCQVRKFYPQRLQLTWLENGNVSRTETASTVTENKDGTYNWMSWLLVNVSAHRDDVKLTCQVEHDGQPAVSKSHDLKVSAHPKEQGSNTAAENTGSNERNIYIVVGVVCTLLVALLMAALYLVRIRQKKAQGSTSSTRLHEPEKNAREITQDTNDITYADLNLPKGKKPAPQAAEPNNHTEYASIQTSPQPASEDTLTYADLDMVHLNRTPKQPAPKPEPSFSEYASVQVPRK
# T1 sequence (Q08722 whole entry, looked up, the tested form may be a part): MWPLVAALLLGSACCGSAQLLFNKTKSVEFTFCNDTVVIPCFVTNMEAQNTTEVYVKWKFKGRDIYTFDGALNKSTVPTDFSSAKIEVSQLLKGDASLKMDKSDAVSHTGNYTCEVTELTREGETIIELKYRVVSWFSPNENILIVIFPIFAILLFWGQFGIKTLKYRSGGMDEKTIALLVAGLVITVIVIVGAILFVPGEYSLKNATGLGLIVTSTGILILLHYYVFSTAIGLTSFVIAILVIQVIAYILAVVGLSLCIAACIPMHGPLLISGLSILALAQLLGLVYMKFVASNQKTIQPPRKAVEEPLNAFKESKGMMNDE
Structure (SMILES),outcome [1],Potency [2],Potency [3],Potency [4],Potency [5]
Oc1cc2c(cc1O)CN(C(=S)NCCc1ccc(Cl)cc1)CCC2,inactive,inactive,inactive,,
CCOC(=O)C1=C(C)NC(C)=C(C(=O)OCC)C1c1c(F)c(F)c(F)c(F)c1F,inactive,inactive,inactive,,
Nc1ncnc2c1ncn2[C@@H]1O[C@H](COP(=O)(O)CP(=O)(O)OP(=O)(O)O)[C@@H](O)[C@H]1O,inactive,inactive,inactive,,
NC(=S)c1ccc[n+]([C@@H]2O[C@@H](COP(=O)([O-])OP(=O)(O)OC[C@H]3O[C@@H](n4cnc5c(N)ncnc54)[C@H](OP(=O)(O)O)[C@@H]3O)C(O)C2O)c1 (stereo partly specified),inactive,inactive,inactive,,
NS(=O)(=O)C#Cc1ccccc1,inactive,inactive,inactive,,
Nc1nc(Cl)nc2c1ncn2[C@@H]1O[C@H](COP(=O)(O)OP(=O)(O)OP(=O)(O)O)[C@@H](O)[C@H]1O,inactive,inactive,inactive,,
O=C(/C=C/c1ccc(O)c(O)c1)OCCc1ccccc1,inactive,inactive,inactive,,
O=C(O)CNC(=O)C(CS)Cc1ccccc1 (stereo unspecified),inactive,inactive,inactive,,
CC1(C)CCC=[N+]1[O-],inactive,inactive,inactive,,
COc1cc(C(O)CO)ccc1OS(=O)(=O)O (stereo unspecified),inactive,inactive,inactive,,
CCCCCCCC/C=C\CCCCCCCC(=O)NCCO,inactive,inactive,inactive,,
CCCCCCCCCCCCCCCCCC(=O)OC(CC(=O)O)C[N+](C)(C)C (stereo unspecified),inactive,inactive,inactive,,
Cc1ccc(S(=O)(=O)/C=C/C#N)cc1,inactive,inactive,inactive,,
CNC(=O)[C@H]1O[C@@H](n2cnc3c(NCc4cccc(I)c4)ncnc32)[C@H](O)[C@@H]1O,inactive,inactive,inactive,,
CN1CCc2cc(NC(=O)Nc3cccnc3)ccc21,inactive,inactive,inactive,,
CC(=O)N[C@H](C(=O)O)C(C)(C)SN=O,inactive,inactive,inactive,,
Clc1ccc(N2CCN(Cc3cc4ccccn4n3)CC2)cc1,inactive,inactive,inactive,,
NCC1OC(O[C@H]2[C@H](O)[C@@H](OC3C(O)C(N)CC(N)C3OC3OC(CO)C(O)C(O)C3N)O[C@@H]2CO)C(N)C(O)C1O (stereo partly specified),inactive,inactive,inactive,,
Clc1ccc(N2CCN(Cc3c[nH]c4ncccc34)CC2)cc1,inactive,inactive,inactive,,
C[N+]1(C)C2CC(OC(=O)[C@H](CO)c3ccccc3)CC1C1OC12 (stereo partly specified),inactive,inactive,inactive,,
COc1cc2c(CCNC(C)=O)c[nH]c2cc1Cl,inactive,inactive,inactive,,
O=C(O)c1cc(=O)c2c(Cl)cc(Cl)cc2[nH]1,inactive,inactive,inactive,,
S=C(S)OC1CC2CC1C1CCCC21 (stereo unspecified),inactive,inactive,inactive,,
CO/N=C(\C(=O)N[C@@H]1C(=O)N2C(C(=O)O)=C(COC(C)=O)CS[C@H]12)c1csc(N)n1,inactive,inactive,inactive,,
CCN(CC)c1ncnc2c1ncn2[C@@H]1O[C@H](COP(=O)(O)OP(=O)(O)C(Br)(Br)P(=O)(O)O)[C@@H](O)[C@H]1O,inactive,inactive,inactive,,
CN1C2CCC1CC(OC(=O)C(O)c1ccccc1)C2 (stereo unspecified),inactive,inactive,inactive,,
CC1OC1P(=O)(O)O (stereo unspecified),inactive,inactive,inactive,,
C=CC(N)CCC(=O)O (stereo unspecified),inactive,inactive,inactive,,

Structure (SMILES),outcome [1],Potency [2],Potency [3],Potency [4],Potency [5]
OC[C@H]1O[C@@H](n2cnc3c(NC4CCCC4)ncnc32)[C@H](O)[C@@H]1O,inactive,inactive,inactive,,
Oc1ccc(C2CNCc3sccc32)cc1O (stereo unspecified),inactive,inactive,inactive,,
Cc1cc(NC(=O)Nc2ccc3c(ccn3C)c2)sn1,inactive,inactive,inactive,,
COc1ccc2c(c1)CCC1C2CC[C@@]2(C)C1CC[C@@H]2NCCCCCCN1C(=O)CCC1=O (stereo partly specified),inactive,inactive,inactive,,
Nc1nc(Nc2ccccc2)nc2c1ncn2[C@@H]1O[C@H](CO)[C@@H](O)[C@H]1O,inactive,inactive,inactive,,
COc1ccccc1CNCCCCCCNCCCCCCCCNCCCCCCNCc1ccccc1OC,inactive,inactive,inactive,,
Fc1cccc(/C=N/N=C/c2cccc(F)c2)c1,inactive,inactive,inactive,,
CC(=O)SCC[N+](C)(C)C,inactive,inactive,inactive,,
CNc1ncnc2c1ncn2[C@@H]1O[C@H](CO)[C@@H](O)[C@H]1O,inactive,inactive,inactive,,
C[N+]1(C)CCC(OC(=O)C(c2ccccc2)c2ccccc2)CC1,inactive,inactive,inactive,,
C[N+](C)(C)CCOP(=O)(O)OP(=O)([O-])OC[C@H]1O[C@@H](n2ccc(N)nc2=O)[C@H](O)[C@@H]1O,inactive,inactive,inactive,,
COC(=O)c1c(C)[nH]c(C)c1C(=O)c1ccccc1Cc1ccccc1,inactive,inactive,inactive,,
O=c1[nH]c2cc(C(F)(F)F)ccc2n1-c1cc(C(F)(F)F)ccc1O,inactive,inactive,inactive,,
CC12C(=O)OC(=O)C1(C)C1CCC2O1 (stereo unspecified),inactive,inactive,inactive,,
NCCCS(=O)(=O)O,inactive,inactive,inactive,,
CN=c1nc(-c2ccccc2)n(-c2ccccc2)s1,inactive,inactive,inactive,,
O=C(O)c1cc(=O)c2ccccc2[nH]1,inactive,inactive,inactive,,
NC(CCCP(=O)(O)O)C(=O)O (stereo unspecified),inactive,inactive,inactive,,
CC[C@@H](C)[C@H]1O[C@]2(CC[C@H]1C)C[C@@H]1C[C@@H](CC=C(C)[C@@H](O[C@H]3C[C@H](OC)[C@@H](O[C@H]4C[C@H](OC)[C@@H](O)[C@H](C)O4)[C@H](C)O3)[C@@H](C)C=CC=C3CO[C@@H]4[C@H](O)C(C)=C[C@@H](C(=O)O1)[C@]34O)O2,inactive,inactive,inactive,,
CCCCC#Cc1nc(NC)c2ncn([C@@H]3O[C@H](CO)[C@@H](O)[C@H]3O)c2n1,inactive,inactive,inactive,,
Cc1cc(NC2CCCCC2)nc(-n2nc(C)cc2C)n1,inactive,inactive,inactive,,
CNC(=O)[C@H]1O[C@@H](n2cnc3c(NCc4ccc(N)cc4)ncnc32)[C@H](O)[C@@H]1O,inactive,inactive,inactive,,
O=C1NC(=O)/C(=C/c2ccc(-c3ccc(F)cc3O)o2)S1,inactive,inactive,inactive,,
NC[C@H]1O[C@@H](n2cnc3c(N)ncnc32)[C@H](O)[C@@H]1O,inactive,inactive,inactive,,
CN1CC(=O)N/C1=N/C(=O)Nc1cccc(Cl)c1,,,,inactive,inactive
CCC1C(=O)OCC1Cc1cncn1C (stereo unspecified),,,,inactive,inactive
COc1cc2nc(N3CCN(C(=O)OCc4ccccc4)C(C(=O)NC(C)(C)C)C3)nc(N)c2cc1OC (stereo unspecified),,,inactive,,
